# Screening data: PubChem, Broad Institute
# In the library only some 3.9% were active in any assay of this set; here they are far more common.
# NSD2 inh: NSD2 (human) methyltransferase inhibition | actives 0.54% (n = 310,000) | inhibition, % at 12.5 µM | NSD2 peptide methylation, AlphaScreen, 120 min | AID 743445 | O96028; in the data active = inhibition above about 50%
# Target sequence (O96028 whole entry, looked up): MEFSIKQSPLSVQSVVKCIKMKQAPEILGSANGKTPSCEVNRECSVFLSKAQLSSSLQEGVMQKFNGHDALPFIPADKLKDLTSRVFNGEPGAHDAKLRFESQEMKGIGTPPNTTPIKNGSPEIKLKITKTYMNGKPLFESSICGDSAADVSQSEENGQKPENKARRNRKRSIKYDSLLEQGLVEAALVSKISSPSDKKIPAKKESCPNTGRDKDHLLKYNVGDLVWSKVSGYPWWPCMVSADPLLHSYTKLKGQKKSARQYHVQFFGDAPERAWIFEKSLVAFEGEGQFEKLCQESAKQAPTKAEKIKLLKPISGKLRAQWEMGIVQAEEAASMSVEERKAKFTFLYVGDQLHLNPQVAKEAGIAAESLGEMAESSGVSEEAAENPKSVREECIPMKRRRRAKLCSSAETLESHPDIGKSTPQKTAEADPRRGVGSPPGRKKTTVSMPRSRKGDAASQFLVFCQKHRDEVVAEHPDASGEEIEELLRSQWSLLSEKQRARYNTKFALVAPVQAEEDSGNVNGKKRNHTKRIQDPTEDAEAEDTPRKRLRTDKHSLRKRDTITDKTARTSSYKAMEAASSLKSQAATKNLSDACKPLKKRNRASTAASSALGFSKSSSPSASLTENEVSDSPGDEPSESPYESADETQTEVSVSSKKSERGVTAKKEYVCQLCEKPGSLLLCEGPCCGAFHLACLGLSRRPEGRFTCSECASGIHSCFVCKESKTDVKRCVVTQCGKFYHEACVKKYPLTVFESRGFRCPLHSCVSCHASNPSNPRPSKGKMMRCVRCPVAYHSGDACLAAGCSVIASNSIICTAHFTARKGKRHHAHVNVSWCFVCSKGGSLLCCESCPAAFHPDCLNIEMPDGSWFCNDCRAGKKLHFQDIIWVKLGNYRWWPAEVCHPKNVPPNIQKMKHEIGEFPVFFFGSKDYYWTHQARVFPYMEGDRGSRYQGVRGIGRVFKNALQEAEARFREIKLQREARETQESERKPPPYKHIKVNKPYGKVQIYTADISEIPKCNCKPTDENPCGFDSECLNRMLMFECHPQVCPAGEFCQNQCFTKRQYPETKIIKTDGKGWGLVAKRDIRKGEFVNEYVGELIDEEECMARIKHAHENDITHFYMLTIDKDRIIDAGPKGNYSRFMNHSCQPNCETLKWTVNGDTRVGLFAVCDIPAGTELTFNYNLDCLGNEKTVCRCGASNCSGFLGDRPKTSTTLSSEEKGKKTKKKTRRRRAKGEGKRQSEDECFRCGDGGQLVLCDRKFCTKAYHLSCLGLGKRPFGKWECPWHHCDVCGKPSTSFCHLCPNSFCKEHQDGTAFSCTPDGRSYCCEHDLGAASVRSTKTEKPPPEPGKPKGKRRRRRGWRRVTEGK
# ALR H2O2 inh: inhibitors of human sulfhydryl oxidase ALR. actives 3.8% (n = 290,000). purified ALR, DTT oxidation, H2O2 HRP-luminol luminescence. inhibition, % (no concentration beside the values);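 active = mean replicate inhibition above about 79%, with every replicate also reaching it, limit read from the data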
# Glyco luc inh: N-linked glycosylation inhibition; D54 ERlucT glycosylation luciferase reporter, 24 h; percent of 100 nM tunicamycin response; reporter increase, % at 12.5 µM; AID 588692; actives 0.23% (n = 360,000);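 active = mean luciferase reporter signal, scaled so untreated is 0 and the glycosylation-blocking control 100, at or above a set limit in every replicate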;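 note: luciferase carries N-glycosylation sites so blocking glycosylation raises the light; 0% = median of neutral control wells and 100% = median of 100 nM tunicamycin wells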
# Mot1-301 SUMO: SUMOylation pathway inhibition by Mot1-301 growth rescue; actives 1% (n = 320,000); growth rescue, % at 18.8 µM; S. cerevisiae Mot1-301 growth rescue, ATP luminescence, 38.5C; percent above DMSO median, 100 means doubled;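 active = every valid replicate shows activation above 250% relative to neutral control wells; inactive = the rest, any valid replicate at or below 250%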;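 note: OY570 slx delta 5 strain wells were the positive control but not used for scaling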
# CASP6 VEID inh: inhibitors of human caspase-6; P55212; actives 0.53% (n = 350,000); purified caspase-6, Z-VEID-R110 cleavage fluorescence; inhibition, % at 12.5 µM;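 active = mean inhibition across replicates at least about 35%, with every replicate also reaching that limit, limit read from the data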;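 note: 0% = median of neutral control wells and 100% = no fluorescence left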
# CDK5 p35 inh: inhibitors of human CDK5/p35 kinase; Q00535+Q15078; Recombinant CDK5/p35, ADP-Glo luminescence, 60 min; inhibition, % at 10 µM; actives 0.01% (n = 330,000); AID 488839;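 active = highest replicate inhibition of at least 50% and at least 75% of replicates reaching 50%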;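 note: plate controls were DMSO neutral control for no effect and GW8510 at 10 µM for full effect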
# * = called active by the depositor; · = no result shown.
SMILES,NSD2 inh,ALR H2O2 inh,Glyco luc inh,Mot1-301 SUMO,CASP6 VEID inh,CDK5 p35 inh
O=C1Nc2ccc(Br)cc2C12NNc1ccccc1O2 (stereo unspecified),·,-7,2,309*,0,2
CO[C@H]1CN(C)C(=O)c2ccc(NC(=O)CC(F)(F)F)cc2OC[C@@H](C)N(S(=O)(=O)c2cn(C)cn2)C[C@@H]1C,·,·,·,·,1,·
CCCCN(CCCNc1ncnc2nc[nH]c12)c1ccccc1,·,93*,-6,-10,0,0
S=c1[nH]nc(Cc2ccccc2)n1Cc1ccco1,2,89*,0,4,2,4
C#CC[N+](C)(C)CCCCCCCCC,2,·,30*,-25,-11,2
Cc1cc(C)n2nc(SCC(=O)N3CCCC3)nc2n1,-2,5,1,-8,2,-1
COc1ccc(CNC(=O)C[C@@H]2CC[C@@H](NC(=O)c3cccc(F)c3)[C@@H](CO)O2)cc1,·,·,·,·,-2,·
O=C([C@@H]1[C@@H](CO)[C@@H]2Cn3c(ccc(C4=CCCCC4)c3=O)[C@@H]2N1Cc1nccs1)N1CCCCC1,·,·,·,·,3,·
COC(=O)C(=Cc1ccc(-c2ccsc2C(=O)OC)o1)C(=O)OC,1,2,35*,-11,1,0
COc1cccc(NC(=O)CSc2nc3c(c(=O)n2C)SC(C)C3)c1 (stereo unspecified),·,99*,1,-19,1,1
O=[N+]([O-])c1cccc(-c2n[nH]c(=S)n2-c2ccc(Br)cc2)c1,4,95*,-1,·,3,1
O=C(Nc1ccccc1F)N[C@H]1CC[C@H](CCNS(=O)(=O)c2ccccc2)O[C@@H]1CO,·,·,·,·,2,·
C=C(C)C(=O)Oc1ccc(N=Nc2ccc(C)cc2)ccc1=O,13,·,9,·,80*,·
Cc1nnc(SCC(=O)Nc2ccc(N(C)C)cc2)n(N)c1=O,4,99*,0,10,-3,1
CC1(C)C(=O)Nc2ccccc2N1C(=O)CN1C(=O)NC(CCc2ccccc2)C1=O (stereo unspecified),1,-1,0,345*,13,1
COc1ccc(N2CCN(c3ccc(NC(=O)/C=C\C(=O)O)cc3)CC2)cc1,6,83*,-1,18,7,0
N#CC(C#N)=c1ccc2c(c1)N1C3=C(CCCC3)CC3CCCCC31N=2 (stereo unspecified),55*,-5,2,-16,·,7
O=C(NCc1ccco1)c1ccc2c(c1)N(Cc1ccccc1)CCS2,5,98*,0,14,2,0
Cc1ccc(OCC(=O)O)c(-n2nc3ccccc3n2)c1,-1,-3,0,340*,·,0
O=C(C1CCN(S(=O)(=O)c2cccs2)CC1)N1CCN(c2ccccc2)CC1,2,84*,-5,·,·,0
COCC(=O)N(C)C[C@@H]1Oc2cc(C3=CCCCC3)ccc2S(=O)(=O)N([C@@H](C)CO)C[C@@H]1C,·,·,·,·,-1,·
CCOc1ccc(NC(=O)CSc2nc3c(c(=O)n2C)SC(C)C3)cc1 (stereo unspecified),·,98*,-1,-26,-3,-2
CC1(C)CC(=O)/C(=N/Nc2ccc(Cl)cc2)CO1,4,·,-5,275*,0,-7
CC(C)C(OC(=O)CN1C(=O)COc2ccccc21)C(=O)NC1CCCCC1 (stereo unspecified),-5,-6,-3,13,-1,-1
CC(NC(=O)CSc1nc2ccc(N)cc2s1)c1ccccc1 (stereo unspecified),-1,96*,6,67,-1,-2
SMILES,NSD2 inh,ALR H2O2 inh,Glyco luc inh,Mot1-301 SUMO,CASP6 VEID inh,CDK5 p35 inh
COc1ccc(S(=O)(=O)N(Cc2cccs2)C2CCCC2)cc1,·,99*,-4,-9,·,1
Cc1noc(C)c1NC(=O)N(C)C[C@@H]1OCCCC[C@@H](C)Oc2ccc(NS(=O)(=O)c3ccc(F)cc3)cc2C(=O)N([C@H](C)CO)C[C@H]1C,·,·,·,·,-3,·
CN(C(=S)Nc1ccc(Oc2ccccc2)cc1)c1ccc(O)cc1,0,7,3,0,·,1
N#C/C(N=Nc1ccccc1O)=N\Nc1ccccc1O,·,99*,-22,156,16,6
CCOc1ccc(CCNC(=O)CSCc2ccc(C)cc2)cc1OCC,0,-1,0,9,1,1
CN1CCN(C(=O)C[C@@H]2CC[C@@H]3[C@H](COC[C@H](O)CN3C(=O)C3CC3)O2)CC1,·,·,·,·,-1,·
O=C(N/N=C/c1cccc2ccccc12)C(=O)N1CCCC1,0,3,1,129,-3,-4
C=CCN1CCc2c(cc(O)c(O)c2Cl)C(c2ccccc2)C1 (stereo unspecified),·,99*,-3,2,0,0
CC(=O)N(C)C1=C(O)c2ccccc2C(=O)C1=O,9,-15,0,-9,·,0
COc1ccc(N(C(=O)c2ccco2)C(C(=O)NC2CCCC2)c2ccncc2)cc1OC (stereo unspecified),-3,-24,2,275*,-1,1
CCCC1=NN2C(=N)/C(=C\c3ccc(SCc4ccco4)o3)C(=O)N=C2S1,·,99*,1,23,·,1
CC(=O)Nc1nc(-c2ccc3c(c2)OCO3)cs1,·,-4,1,13,-2,1
CCn1c2ccccc2c2cc(NC(=O)CNCc3ccccc3OC)ccc21,-7,-3,29*,-22,0,1
Cc1oc(-c2ccccc2)nc1CS(=O)CC(=O)N1CCc2ccccc2C1 (stereo unspecified),·,99*,-6,-4,9,1
CC(C)C#Cc1ccc2c(c1)O[C@H](CN(C)Cc1cncnc1)[C@@H](C)CN([C@@H](C)CO)S2(=O)=O,·,·,·,·,1,·
Oc1ccc(-c2n[nH]c(=S)n2Cc2ccco2)cc1,1,91*,1,-5,·,2
C[C@@H]1CN([C@@H](C)CO)C(=O)c2cc(NC(=O)Cn3cnnn3)ccc2O[C@@H]1CN(C)C(=O)Nc1ccc2c(c1)OCO2,·,·,·,·,-3,·
COc1ccc(OC)c(CNc2ncc(-c3cccc([N+](=O)[O-])c3)n2C)c1,20,98*,2,-10,6,-3
CCOc1ccc(CNc2ccc3c(c2)nc(C)n3C)cc1,6,96*,5,-11,·,-5
COc1ccc(NC(=O)Nc2ccc3c(c2)C(=O)N([C@H](C)CO)C[C@@H](C)[C@@H](CN(C)C(=O)NC2CCCCC2)O3)cc1,·,·,·,·,2,·
O=C(O)c1cc(NC(=O)c2ccccc2F)cc(NC(=O)c2ccccc2F)c1,-3,5,2,-5,6,-1
